SENP8 block-1 = inhibitors of human SENP8 protease; Q96LD8; purified SENP8, Z-RLRGG-aminoluciferin cleavage, luminescence; inhibition, % at 10 µM; 330,000 tested, 1.2% active; AID 2540; in the data active = inhibition above about 50%
Target sequence (Q96LD8 whole entry, looked up): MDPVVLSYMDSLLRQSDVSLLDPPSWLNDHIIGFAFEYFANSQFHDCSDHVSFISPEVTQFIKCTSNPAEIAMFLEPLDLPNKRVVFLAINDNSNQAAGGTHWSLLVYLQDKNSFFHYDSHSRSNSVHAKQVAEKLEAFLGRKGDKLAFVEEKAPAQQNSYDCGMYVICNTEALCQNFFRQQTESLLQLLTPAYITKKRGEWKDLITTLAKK
Platelet DG rel = platelet dense granule release activity; human platelet-rich plasma, SFLLRN dense granule ATP release, luminescence; AID 1663; inhibition, %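 (compounds screened at 7.5 µM in platelet-rich plasma)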; 300,000 tested, 0.22% active;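 active = mean replicate score, as percent of positive control, at or above 50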
SENP8 block-2 = inhibitors of human SENP8 protease | Q96LD8 | recombinant SENP8, Nedd8 substrate fluorescence | inhibition, % at 20 µM | 360,000 tested, 0.64% active; in the data active = inhibition mostly above about 40%, no sharp cut-off; inactive = mostly below about 27%
SENP6 inh = inhibitors of human SENP6 protease. AID 2599. 330,000 tested, 1.8% active. Recombinant SENP6 catalytic domain, aminoluciferin luminescence. Q9GZR1. inhibition, % at 10 µM;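 active = inhibition above about 50% at the single tested dose, limit read from the data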
SENP7 block = SENP7 protease inhibition; Q9BQF6; inhibition, % at 5 µM; AID 434973; 330,000 tested, 1.5% active; recombinant SENP7, Z-RLRGG-aminoluciferin luminescence, 40 min;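 active = inhibition above about 50% at the single test dose, limit read from the data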
SENP8 conf = human SENP8 inhibition, confirmed | shares compounds with SENP7 block | Recombinant SENP8, Z-RLRGG-aminoluciferin luminescence, 60 min | inhibition, % at 12.5 µM | 6,200 tested, 40% active;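 active = mean inhibition across replicates above about 50%, limit read from the data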
SENP6 confirm = confirmation of human SENP6 protease inhibitors; inhibition, % at 12.5 µM; shares compounds with SENP7 block; recombinant SENP6, Z-RLRGG-aminoluciferin luminescence; 6,200 tested, 58% active
SENP7 confirm = human SENP7 inhibition, confirmed; inhibition, % at 12.5 µM; shares compounds with SENP7 block; recombinant SENP7, Z-RLRGG-aminoluciferin luminescence, 40 min; 6,200 tested, 69% active; AID 488917
Casp3 select = caspase-3 inhibition (SENP selectivity assay). shares compounds with SENP7 block. purified caspase-3, Z-DEVD-aminoluciferin luminescence, 60 min. inhibition, % at 12.5 µM. 6,200 tested, 60% active;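 active = mean inhibition above about 50%, limit read from the data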
Target sequence (P42574 28-227 limits assumed): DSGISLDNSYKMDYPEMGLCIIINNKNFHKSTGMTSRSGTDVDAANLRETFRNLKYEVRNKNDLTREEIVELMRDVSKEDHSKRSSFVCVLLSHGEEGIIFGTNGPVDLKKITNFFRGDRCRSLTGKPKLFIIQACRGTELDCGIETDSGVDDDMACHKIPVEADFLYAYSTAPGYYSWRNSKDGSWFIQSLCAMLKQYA
Luc interf = interferes with luciferase luminescence in SENP counter-screen. 6,200 tested, 39% active. inhibition, % at 12.5 µM. AID 488919. Pre-incubated SENP8/Z-RLRGG-aminoluciferin, luciferase luminescence interference. shares compounds with SENP7 block;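 active = mean inhibition above about 50% when retested at one dose, limit read from the data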
Hits are given with their value; – = inactive; · = no result given. This is a sample that favours compounds with a hit; in the whole collection about 2.4% have one here.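 The calls were made as follows, unless noted: active = mean inhibition above about 50% in the one-dose retest (limit read from the data); inactive = the rest.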

SMILES	SENP8 block-1	Platelet DG rel	SENP8 block-2	SENP6 inh	SENP7 block	SENP8 conf	SENP6 confirm	SENP7 confirm	Casp3 select	Luc interf
O=C(COC(=O)c1cc(S(=O)(=O)N2CCCC2)ccc1O)Nc1ccc(F)cc1F	–	·	–	–	–	·	·	·	·	·
Clc1ccc(-c2nnc(-c3ccccc3Cl)o2)cc1	50.4	–	–	83.3	86.9	–	–	52.2	–	–
CCOC(=O)c1cnc2c(-c3ccccc3)cnn2c1N	–	–	–	–	72	–	–	–	–	–
c1ccc(OCCSc2nnc3sc4ccccc4n23)cc1	68	–	–	80	–	–	68	88	78	75
Cc1ccc(-c2nnc(-c3ccc4c(c3)OCO4)o2)cc1	–	–	–	–	83.0	–	–	–	–	–
Oc1c(C=Nc2ccccc2)sc(=S)n1Cc1ccccc1	–	–	–	–	–	·	·	·	·	·
CCOc1ccc2nc(NC(=O)c3ccco3)sc2c1	92	50	–	97	97	93	98	102	96	83
CN(c1ccccc1)c1nc(N)c([N+](=O)[O-])c(N2CCCCC2)n1	–	–	–	–	–	·	·	·	·	·
Cc1[nH]n(C(N)=S)c(=O)c1N=Nc1ccc(Br)cc1	92	–	–	93	82	–	–	–	–	–
CN(C)c1ccc(NC(=O)CSc2n[nH]c(-c3ccncc3)n2)cc1	·	·	–	·	·	·	·	·	·	·
c1ccc(-c2noc(-c3ccc4ccccc4c3)n2)nc1	96	–	–	97	100	94	99	101	97	60
CCc1noc(C)c1C(=O)Nc1nc2c(F)cc(F)cc2s1	83	·	–	90	73	52	86	98	87	51
Fc1ccc(-n2nnc(-c3nccs3)n2)cc1	87	–	–	88	91	88	92	100	96	67
CC(=O)Nc1ccccc1C(=O)C(=O)Nc1ccc(F)c(Cl)c1	–	–	–	–	–	·	·	·	·	·
c1ccc(-c2noc(-c3ccncc3)n2)nc1	79	–	–	81	–	81	82	96	96	83
CN1CCN(C(=O)CCCN2C(=O)/C(=C/c3cccc(Br)c3)SC2=S)CC1	–	–	–	52.2	–	–	–	–	–	–
CCOC(=O)c1sc2nc(C)nc(SC(C)C(=O)N(C)c3ccccc3)c2c1C (configuration not stated)	–	·	–	–	–	·	·	·	·	·
COc1ccc(OC)c(NC(=O)c2nc3ccccc3s2)c1	–	–	–	–	–	·	·	·	·	·
O=C(Nc1cc2c3c(c1)CC(=O)N3CCC2)c1ccc(Cl)cc1	–	·	–	–	–	·	·	·	·	·
Cn1cc(Cl)c(C(=O)OCC(=O)Nc2cccc(Cl)c2)n1	–	–	–	51	–	–	–	–	–	–
Clc1ccccc1Nc1nc(-c2cccnc2)cs1	73.6	–	–	87.9	82.8	88.9	85.5	96.7	66.0	53.0
O=C(Nc1ccccc1)Nc1cccn(Cc2c(F)cccc2Cl)c1=O	55	–	–	58	–	–	–	92	50	–
Nc1nc(-c2ccc3c(c2)CCCC3)cs1	53	·	–	79	56	65	75	91	51	70
CCC(C)NC(=S)N(CCc1ccccc1)Cc1cc2cc(OC)c(OC)cc2[nH]c1=O (configuration not stated)	–	–	–	–	–	·	·	·	·	·
Cc1ccc(O)c(-c2cc3ccccc3[nH]2)c1	–	–	–	71	53	62	62	83	–	71
Cc1cc(C)cc(NS(=O)(=O)c2cccs2)c1	–	–	–	–	–	·	·	·	·	·
COc1ccc(-n2cc3ccc([N+](=O)[O-])cc3n2)cc1	78	–	–	78	87	–	51	72	59	–

Screening data as filed in PubChem BioAssay.
